Results as given in PubChem BioAssay (NCI).
Compounds without any hit were thinned out: in the full panel of roughly 83,000, 20% have a hit.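 The test compound was applied at a single concentration to cells in 96-well plates for 48 hours, and percent growth was recorded.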 Values without a mark were called inactive. Calls of active or inactive are those of the source. The calls were made as follows: active = growth percent below 10; inactive = the rest.

Legend:
Experiment in all cases: NCI-60 one-dose screen, 48 h (100 = growth as untreated, 0 = no growth, -100 = all killed)
Details in all cases: 10 µM unless noted
SK-MEL-2 melanoma = tested on: SK-MEL-2 melanoma
EKVX NSCLC = tested on: EKVX NSCLC
SN12C renal = tested on: SN12C renal
UO-31 renal = tested on: UO-31 renal
TK-10 renal = tested on: TK-10 renal
ACHN renal = tested on: ACHN renal
CAKI-1 renal = tested on: CAKI-1 renal
A498 renal = tested on: A498 renal
CCRF-CEM leukemia = tested on: CCRF-CEM leukemia
MOLT-4 leukemia = tested on: MOLT-4 leukemia
SR leukemia = tested on: SR leukemia
OVCAR-8 ovarian = tested on: OVCAR-8 ovarian
OVCAR-5 ovarian = tested on: OVCAR-5 ovarian
OVCAR-4 ovarian = tested on: OVCAR-4 ovarian
SK-OV-3 ovarian = tested on: SK-OV-3 ovarian
IGROV1 ovarian = tested on: IGROV1 ovarian
OVCAR-3 ovarian = tested on: OVCAR-3 ovarian
HS 578T breast = tested on: HS 578T breast
NCI/ADR-RES ovarian = tested on: NCI/ADR-RES ovarian
RPMI-8226 leukemia = tested on: RPMI-8226 leukemia

SMILES | growth (SK-MEL-2 melanoma) [%] | growth (EKVX NSCLC) [%] | growth (SN12C renal) [%] | growth (UO-31 renal) | growth (TK-10 renal) [%] | growth (ACHN renal) [%] | growth (CAKI-1 renal) [%] | growth (A498 renal) [%] | growth (CCRF-CEM leukemia) [%] | growth (MOLT-4 leukemia) [%] | growth (SR leukemia) [%] | growth (OVCAR-8 ovarian) [%] | growth (OVCAR-5 ovarian) [%] | growth (OVCAR-4 ovarian) [%] | growth (SK-OV-3 ovarian) [%] | growth (IGROV1 ovarian) [%] | growth (OVCAR-3 ovarian) [%] | growth (HS 578T breast) [%] | growth (NCI/ADR-RES ovarian) [%] | growth (RPMI-8226 leukemia) [%]
NCC(O)C(O)C(O)C(O)CO (stereo not drawn) | 96.4 | 102 | 96.2 | 93.2% | 88.5 | 105 | 88.6 | 98.6 | 89.8 | 101 | 96.6 | 100 | 107 | 103 | 86.1 | 101 | 101 | 97.1 | 102 | –
COc1cc(-c2ccc(NC(=O)CC(C)=O)c(OC)c2)ccc1NC(=O)CC(C)=O | 108 | 108 | 104 | 86.3% | 115 | 88.6 | 97 | 110 | 100 | 89.5 | 93.7 | 94.8 | 98.3 | – | 101 | 112 | 110 | 117 | 95.2 | 95.2
C1Cc2onc(-c3noc4c3CCC4)c2C1 | 124 | 104 | 96.2 | 87.9% | 105 | 114 | 94.5 | 136 | 101 | 110 | 99.1 | 110 | 103 | – | 106 | 114 | 115 | – | 115 | 113
O=C(Nc1ccc([N+](=O)[O-])cc1)C(=O)Nc1ccc([N+](=O)[O-])cc1 | 97 | 103 | 102 | 89.1% | 98.5 | 107 | 98.1 | 100 | 101 | 101 | 101 | 86.4 | – | – | 93.5 | 105 | 103 | 95 | 105 | 105
OC1Cc2ccccc2C1 | 107 | 99.9 | 104 | 97.5% | 95.9 | 98.3 | 103 | 82.9 | 98.1 | 98.9 | 94.6 | 103 | 95.4 | 110 | 111 | – | 104 | 96 | 93.9 | –
O=C(Oc1ccccc1Cl)c1ccc(Cl)cc1Cl | 109 | 94.4 | 98.3 | 85.4% | 103 | 103 | 99.8 | 94.2 | 99.9 | 110 | 104 | 101 | – | 109 | 99.6 | 108 | 107 | 93.8 | 103 | 98.9
O=C(c1ccc(Cl)cc1)N1CCCCC1 | 102 | 98.1 | 92.2 | 93.3% | 91 | 101 | 97.4 | 73.3 | 93.3 | 98.9 | 96.9 | 106 | 102 | – | 105 | 105 | 112 | 23.2 | 102 | 102
CCOc1ccc(NC(=S)N2CCC(CCCC3CCN(C(=S)Nc4ccc(OCC)cc4)CC3)CC2)cc1 | 104 | 60.5 | 95.9 | -7.89% (active) | 96.9 | 82.8 | 69.7 | 79 | 81.6 | 73.7 | 95.2 | 92.2 | 102 | 85.1 | 91.1 | 94.5 | 79.3 | 85.3 | 94 | –
Cc1cc2nc(C)c(C)nc2cc1C | 113 | 98.4 | 115 | 78.2% | 118 | 90.7 | 81.8 | 114 | 102 | 106 | 96.8 | 94.2 | 95.3 | – | 99.5 | 97 | 105 | 108 | 101 | 89.5
